# Measurements: the supplement of paper PMC11732987, “Enantioselective OTUD7B fragment discovery through chemoproteomics screening and high-throughput optimisation” (Communications Chemistry, 2025)
# Values without a mark were called inactive.
# Key:
# Assay in all cases: log2 ratio of Biotin-Ahx-Ub-VS probe labelling (fragment/DMSO); higher = less target engagement (more negative = stronger competition), active = hit call of the paper (q ≤ 0.05, log2 ratio ≤ -1)
# Settings in all cases: compound concentration: 200 uM; treatment time: 3 h
# USP42 = biological target: T1, USP42 (UniProt Q9H9J4)
# T1 sequence (whole entry): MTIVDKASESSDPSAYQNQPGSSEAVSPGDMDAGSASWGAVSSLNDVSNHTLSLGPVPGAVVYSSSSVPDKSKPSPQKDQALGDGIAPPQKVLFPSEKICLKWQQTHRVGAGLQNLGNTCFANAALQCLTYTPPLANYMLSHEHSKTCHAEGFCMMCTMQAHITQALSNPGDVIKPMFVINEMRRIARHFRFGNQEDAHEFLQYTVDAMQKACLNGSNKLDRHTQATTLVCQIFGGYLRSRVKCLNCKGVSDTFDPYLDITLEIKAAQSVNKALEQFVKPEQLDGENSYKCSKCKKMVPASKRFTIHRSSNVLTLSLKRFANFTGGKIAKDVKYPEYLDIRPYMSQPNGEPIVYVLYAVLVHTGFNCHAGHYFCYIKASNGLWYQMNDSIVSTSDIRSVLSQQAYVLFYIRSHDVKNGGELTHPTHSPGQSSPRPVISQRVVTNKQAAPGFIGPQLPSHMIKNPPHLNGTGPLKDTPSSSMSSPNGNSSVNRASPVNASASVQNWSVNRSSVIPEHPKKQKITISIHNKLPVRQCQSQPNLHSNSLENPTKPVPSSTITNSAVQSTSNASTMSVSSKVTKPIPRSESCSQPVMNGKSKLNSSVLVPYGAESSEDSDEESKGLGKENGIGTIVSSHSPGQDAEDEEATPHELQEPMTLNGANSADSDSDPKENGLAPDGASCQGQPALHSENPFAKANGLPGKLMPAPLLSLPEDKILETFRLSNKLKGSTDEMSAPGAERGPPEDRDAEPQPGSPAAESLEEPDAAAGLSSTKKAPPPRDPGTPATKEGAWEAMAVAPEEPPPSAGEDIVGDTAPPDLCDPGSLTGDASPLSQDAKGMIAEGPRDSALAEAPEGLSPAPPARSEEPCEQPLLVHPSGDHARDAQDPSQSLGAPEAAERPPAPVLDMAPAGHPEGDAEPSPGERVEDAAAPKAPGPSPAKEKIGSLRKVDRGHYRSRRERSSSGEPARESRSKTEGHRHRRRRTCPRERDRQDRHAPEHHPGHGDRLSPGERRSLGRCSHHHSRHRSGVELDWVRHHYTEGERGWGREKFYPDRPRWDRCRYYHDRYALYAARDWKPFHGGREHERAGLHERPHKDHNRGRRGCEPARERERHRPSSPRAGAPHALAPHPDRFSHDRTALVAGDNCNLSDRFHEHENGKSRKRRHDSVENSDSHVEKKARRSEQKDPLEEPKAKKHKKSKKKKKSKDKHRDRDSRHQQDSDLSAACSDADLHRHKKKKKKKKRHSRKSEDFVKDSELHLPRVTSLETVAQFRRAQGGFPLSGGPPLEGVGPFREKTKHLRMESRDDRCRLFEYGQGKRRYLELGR
# Summary of the method: (§1)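 HEK293T lysate, 495 µg per sample in Tris/CHAPS/IGEPAL buffer with protease inhibitors, was treated in triplicate with fragment at 200 µM or vehicle for 3 h and then with Biotin-Ahx-Ub-VS at 0.5 µM final for 1 h. Labelled DUBs were NeutrAvidin-enriched, digested with LysC and trypsin, and run by diaPASEF LC-MS/MS. Spectronaut label-free quantities were global-median-normalised, and values are average log2 fragment/vehicle ratios by unpaired t-test on proteins with ≥2 unique peptides.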
# USP46 = USP46 (UniProt P62068)
# Summary of the method: as §1
# USP47 = biological target: T2, USP47 (UniProt Q96K76)
# T2 sequence (whole entry): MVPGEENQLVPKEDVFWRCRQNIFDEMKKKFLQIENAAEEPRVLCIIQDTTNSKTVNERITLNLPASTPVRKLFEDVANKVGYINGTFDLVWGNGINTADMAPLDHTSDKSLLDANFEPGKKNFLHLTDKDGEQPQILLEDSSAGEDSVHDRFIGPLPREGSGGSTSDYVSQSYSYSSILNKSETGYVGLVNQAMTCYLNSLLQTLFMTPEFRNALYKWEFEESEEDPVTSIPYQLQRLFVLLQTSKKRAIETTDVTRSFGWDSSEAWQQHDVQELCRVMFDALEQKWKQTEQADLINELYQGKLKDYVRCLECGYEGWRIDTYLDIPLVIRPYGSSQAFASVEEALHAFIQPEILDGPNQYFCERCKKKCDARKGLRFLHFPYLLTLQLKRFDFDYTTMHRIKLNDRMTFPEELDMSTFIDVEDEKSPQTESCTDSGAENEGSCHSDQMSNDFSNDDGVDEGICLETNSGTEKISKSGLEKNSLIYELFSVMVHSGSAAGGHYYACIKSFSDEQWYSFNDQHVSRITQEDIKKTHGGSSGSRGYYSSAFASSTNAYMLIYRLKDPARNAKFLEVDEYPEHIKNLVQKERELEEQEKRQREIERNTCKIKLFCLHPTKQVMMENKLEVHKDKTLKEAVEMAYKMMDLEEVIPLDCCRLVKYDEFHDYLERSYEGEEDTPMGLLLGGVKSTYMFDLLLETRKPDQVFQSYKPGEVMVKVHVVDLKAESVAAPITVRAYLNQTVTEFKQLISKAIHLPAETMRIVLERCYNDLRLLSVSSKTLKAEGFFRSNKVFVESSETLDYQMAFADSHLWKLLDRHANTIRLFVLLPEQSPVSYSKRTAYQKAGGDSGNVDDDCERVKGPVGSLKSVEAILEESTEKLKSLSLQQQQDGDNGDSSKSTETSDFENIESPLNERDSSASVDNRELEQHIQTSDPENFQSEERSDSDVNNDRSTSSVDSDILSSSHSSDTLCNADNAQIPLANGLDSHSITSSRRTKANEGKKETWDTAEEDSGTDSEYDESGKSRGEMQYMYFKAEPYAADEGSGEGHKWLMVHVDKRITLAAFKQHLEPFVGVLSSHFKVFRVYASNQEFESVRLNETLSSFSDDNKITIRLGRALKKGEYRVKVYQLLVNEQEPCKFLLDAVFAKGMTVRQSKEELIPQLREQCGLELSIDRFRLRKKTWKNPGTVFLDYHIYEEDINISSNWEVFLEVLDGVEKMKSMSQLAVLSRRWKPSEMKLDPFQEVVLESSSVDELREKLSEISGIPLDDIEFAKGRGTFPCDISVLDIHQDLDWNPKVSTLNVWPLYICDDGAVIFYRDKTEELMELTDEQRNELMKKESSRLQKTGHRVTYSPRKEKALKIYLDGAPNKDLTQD
# Summary of the method: as §1
# USP48 = biological target: T3, USP48 (UniProt Q86UV5)
# T3 sequence (whole entry): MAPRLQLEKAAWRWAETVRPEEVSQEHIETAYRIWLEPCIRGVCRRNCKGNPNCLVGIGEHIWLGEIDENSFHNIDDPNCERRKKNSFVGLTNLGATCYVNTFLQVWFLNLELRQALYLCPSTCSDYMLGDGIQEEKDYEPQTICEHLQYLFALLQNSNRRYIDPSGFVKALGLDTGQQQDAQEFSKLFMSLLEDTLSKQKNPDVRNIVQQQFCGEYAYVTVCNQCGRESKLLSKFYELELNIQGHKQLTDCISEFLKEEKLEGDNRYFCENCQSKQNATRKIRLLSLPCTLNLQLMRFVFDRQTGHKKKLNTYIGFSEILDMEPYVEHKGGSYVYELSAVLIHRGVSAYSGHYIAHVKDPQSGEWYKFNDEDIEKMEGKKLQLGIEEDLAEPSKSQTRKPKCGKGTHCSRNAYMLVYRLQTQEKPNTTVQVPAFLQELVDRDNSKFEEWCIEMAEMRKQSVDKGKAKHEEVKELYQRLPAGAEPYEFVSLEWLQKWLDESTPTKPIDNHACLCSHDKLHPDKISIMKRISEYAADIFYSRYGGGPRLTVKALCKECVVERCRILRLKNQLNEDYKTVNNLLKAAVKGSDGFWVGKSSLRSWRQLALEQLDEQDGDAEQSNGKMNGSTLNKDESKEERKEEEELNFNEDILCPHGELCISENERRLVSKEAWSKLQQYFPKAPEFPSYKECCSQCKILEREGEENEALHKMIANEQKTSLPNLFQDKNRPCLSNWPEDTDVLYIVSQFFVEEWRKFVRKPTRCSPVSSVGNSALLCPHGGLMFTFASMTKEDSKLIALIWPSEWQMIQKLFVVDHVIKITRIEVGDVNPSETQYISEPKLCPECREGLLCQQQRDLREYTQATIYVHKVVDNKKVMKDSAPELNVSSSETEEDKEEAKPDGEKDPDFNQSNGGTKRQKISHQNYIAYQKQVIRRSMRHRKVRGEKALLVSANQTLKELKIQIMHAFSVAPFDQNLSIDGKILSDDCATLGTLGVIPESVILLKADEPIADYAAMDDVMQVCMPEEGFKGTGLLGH
# Summary of the method: as §1
# USP5 = biological target: T4, USP5 (UniProt P45974)
# T4 sequence (whole entry): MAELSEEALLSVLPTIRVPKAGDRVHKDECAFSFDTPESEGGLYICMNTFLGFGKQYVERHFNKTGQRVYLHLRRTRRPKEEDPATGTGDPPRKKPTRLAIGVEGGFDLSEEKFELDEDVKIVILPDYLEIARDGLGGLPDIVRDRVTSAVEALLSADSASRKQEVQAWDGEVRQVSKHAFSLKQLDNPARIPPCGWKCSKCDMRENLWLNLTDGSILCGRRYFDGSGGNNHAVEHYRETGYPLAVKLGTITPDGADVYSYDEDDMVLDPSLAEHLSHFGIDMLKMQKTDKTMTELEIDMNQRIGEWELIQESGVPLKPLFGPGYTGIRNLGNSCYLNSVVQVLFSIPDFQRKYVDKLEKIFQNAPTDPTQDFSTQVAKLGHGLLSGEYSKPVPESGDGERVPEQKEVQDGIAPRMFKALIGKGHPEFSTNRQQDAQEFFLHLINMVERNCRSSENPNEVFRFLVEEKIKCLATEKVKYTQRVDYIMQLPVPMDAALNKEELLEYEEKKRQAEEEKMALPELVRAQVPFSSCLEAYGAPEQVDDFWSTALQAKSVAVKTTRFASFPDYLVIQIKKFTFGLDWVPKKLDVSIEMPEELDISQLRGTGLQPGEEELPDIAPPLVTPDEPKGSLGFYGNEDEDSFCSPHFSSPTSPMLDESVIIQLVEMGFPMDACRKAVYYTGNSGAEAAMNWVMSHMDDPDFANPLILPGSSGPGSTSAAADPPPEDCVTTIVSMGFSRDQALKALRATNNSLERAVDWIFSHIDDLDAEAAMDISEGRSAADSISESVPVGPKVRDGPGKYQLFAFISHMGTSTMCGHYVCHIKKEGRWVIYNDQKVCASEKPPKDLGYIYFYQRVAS
# Summary of the method: as §1
# USP54 = USP54 (UniProt Q70EL1)
# Summary of the method: as §1
# USP7 = USP7 (UniProt Q93009)
# Summary of the method: as §1
# USP8 = biological target: T5, USP8 (UniProt P40818)
# T5 sequence (whole entry): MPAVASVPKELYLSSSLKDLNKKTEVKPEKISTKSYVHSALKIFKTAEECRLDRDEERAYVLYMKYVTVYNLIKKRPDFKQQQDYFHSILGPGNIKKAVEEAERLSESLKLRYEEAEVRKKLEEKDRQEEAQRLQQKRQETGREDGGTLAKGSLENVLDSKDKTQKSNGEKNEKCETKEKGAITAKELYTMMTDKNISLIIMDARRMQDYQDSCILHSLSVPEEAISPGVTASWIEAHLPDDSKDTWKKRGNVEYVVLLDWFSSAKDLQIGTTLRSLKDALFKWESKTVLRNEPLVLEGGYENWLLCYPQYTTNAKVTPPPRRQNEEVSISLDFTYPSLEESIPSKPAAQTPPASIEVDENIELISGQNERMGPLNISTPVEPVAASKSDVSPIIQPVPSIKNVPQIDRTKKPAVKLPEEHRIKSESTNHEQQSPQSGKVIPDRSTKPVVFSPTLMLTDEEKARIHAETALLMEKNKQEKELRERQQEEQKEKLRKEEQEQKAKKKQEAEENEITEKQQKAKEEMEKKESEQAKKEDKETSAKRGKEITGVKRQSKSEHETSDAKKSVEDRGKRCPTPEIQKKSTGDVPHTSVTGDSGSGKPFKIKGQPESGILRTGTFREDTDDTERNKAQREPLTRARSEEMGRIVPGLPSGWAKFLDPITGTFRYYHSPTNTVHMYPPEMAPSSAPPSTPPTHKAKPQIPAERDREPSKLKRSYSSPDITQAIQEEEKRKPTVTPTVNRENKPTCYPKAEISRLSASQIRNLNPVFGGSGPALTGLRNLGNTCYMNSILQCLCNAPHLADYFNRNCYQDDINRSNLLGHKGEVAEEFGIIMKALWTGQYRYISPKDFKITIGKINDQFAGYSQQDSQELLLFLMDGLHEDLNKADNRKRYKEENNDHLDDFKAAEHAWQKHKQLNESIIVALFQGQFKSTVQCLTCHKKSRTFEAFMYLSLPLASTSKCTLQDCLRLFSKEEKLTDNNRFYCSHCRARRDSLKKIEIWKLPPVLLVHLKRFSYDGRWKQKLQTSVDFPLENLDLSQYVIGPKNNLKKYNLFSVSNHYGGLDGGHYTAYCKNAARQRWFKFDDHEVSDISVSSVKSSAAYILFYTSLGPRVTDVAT
# Summary of the method: as §1
# USP9X = USP9X (UniProt Q93008)
# Summary of the method: as §1
# UniProt O00487 = biological target: UniProt O00487
# Summary of the method: as §1
# Sequence of USP9X (Q93008 whole entry): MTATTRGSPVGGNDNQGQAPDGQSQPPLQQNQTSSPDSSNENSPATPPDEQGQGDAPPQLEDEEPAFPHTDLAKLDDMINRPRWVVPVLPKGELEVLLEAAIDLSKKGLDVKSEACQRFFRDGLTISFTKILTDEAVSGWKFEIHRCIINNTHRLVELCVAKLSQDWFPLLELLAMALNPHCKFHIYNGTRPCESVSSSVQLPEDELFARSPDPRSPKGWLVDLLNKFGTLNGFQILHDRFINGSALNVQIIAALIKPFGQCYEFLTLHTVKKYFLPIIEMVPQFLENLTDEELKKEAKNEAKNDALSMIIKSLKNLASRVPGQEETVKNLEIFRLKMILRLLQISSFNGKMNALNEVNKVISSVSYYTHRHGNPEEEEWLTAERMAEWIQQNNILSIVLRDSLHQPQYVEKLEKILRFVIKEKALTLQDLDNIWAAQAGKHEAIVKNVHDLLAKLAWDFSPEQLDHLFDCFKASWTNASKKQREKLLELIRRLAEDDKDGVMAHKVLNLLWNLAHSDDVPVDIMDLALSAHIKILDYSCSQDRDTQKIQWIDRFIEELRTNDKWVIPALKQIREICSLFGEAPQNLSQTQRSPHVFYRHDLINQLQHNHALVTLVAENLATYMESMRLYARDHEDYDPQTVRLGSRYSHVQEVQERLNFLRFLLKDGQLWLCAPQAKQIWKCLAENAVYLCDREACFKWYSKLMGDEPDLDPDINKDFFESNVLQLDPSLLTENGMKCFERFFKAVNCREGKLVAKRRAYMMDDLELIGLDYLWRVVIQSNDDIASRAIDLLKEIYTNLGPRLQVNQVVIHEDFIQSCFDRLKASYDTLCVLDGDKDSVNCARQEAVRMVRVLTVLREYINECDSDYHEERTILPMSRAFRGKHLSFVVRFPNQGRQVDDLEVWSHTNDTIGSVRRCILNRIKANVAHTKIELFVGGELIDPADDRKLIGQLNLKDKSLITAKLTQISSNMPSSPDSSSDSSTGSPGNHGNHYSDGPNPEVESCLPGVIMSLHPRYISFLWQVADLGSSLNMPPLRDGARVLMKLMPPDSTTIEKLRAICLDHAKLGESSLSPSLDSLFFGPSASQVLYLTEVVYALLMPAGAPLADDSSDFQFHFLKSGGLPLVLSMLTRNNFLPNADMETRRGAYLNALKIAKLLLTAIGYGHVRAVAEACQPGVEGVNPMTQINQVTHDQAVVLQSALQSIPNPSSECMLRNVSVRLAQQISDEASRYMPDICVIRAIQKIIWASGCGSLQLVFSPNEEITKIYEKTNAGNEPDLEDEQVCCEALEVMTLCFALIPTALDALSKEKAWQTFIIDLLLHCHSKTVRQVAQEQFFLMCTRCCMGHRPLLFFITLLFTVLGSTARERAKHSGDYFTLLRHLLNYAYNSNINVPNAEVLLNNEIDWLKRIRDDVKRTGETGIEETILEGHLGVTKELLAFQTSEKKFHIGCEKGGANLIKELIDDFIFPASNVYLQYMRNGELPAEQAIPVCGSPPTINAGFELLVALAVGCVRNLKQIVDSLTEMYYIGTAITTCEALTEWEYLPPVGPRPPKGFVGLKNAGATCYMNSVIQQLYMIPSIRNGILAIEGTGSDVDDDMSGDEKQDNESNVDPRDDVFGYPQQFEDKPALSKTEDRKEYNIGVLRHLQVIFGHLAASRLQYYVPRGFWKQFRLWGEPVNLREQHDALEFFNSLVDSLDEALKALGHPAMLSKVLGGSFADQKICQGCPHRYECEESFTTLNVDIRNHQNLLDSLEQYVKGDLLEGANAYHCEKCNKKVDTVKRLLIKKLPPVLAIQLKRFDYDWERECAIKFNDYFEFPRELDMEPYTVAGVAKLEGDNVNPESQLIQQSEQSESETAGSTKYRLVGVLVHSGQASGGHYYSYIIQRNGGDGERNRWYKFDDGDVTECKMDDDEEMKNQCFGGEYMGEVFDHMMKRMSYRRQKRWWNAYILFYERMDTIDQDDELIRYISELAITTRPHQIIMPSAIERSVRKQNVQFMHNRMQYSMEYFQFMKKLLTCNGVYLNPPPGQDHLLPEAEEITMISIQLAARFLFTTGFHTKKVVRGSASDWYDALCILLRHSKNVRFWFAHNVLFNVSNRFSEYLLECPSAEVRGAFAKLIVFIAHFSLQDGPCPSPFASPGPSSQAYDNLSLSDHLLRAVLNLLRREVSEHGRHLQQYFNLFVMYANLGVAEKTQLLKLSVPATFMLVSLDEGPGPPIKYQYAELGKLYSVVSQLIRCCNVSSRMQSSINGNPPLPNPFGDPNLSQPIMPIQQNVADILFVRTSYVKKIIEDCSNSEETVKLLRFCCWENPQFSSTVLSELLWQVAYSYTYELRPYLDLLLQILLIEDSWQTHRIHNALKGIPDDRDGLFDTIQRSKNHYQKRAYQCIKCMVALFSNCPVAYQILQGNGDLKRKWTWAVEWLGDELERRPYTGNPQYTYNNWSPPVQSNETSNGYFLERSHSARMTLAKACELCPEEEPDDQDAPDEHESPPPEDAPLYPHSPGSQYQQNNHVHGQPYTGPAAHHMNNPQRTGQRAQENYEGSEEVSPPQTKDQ
# Sequence of USP7 (Q93009 whole entry, looked up): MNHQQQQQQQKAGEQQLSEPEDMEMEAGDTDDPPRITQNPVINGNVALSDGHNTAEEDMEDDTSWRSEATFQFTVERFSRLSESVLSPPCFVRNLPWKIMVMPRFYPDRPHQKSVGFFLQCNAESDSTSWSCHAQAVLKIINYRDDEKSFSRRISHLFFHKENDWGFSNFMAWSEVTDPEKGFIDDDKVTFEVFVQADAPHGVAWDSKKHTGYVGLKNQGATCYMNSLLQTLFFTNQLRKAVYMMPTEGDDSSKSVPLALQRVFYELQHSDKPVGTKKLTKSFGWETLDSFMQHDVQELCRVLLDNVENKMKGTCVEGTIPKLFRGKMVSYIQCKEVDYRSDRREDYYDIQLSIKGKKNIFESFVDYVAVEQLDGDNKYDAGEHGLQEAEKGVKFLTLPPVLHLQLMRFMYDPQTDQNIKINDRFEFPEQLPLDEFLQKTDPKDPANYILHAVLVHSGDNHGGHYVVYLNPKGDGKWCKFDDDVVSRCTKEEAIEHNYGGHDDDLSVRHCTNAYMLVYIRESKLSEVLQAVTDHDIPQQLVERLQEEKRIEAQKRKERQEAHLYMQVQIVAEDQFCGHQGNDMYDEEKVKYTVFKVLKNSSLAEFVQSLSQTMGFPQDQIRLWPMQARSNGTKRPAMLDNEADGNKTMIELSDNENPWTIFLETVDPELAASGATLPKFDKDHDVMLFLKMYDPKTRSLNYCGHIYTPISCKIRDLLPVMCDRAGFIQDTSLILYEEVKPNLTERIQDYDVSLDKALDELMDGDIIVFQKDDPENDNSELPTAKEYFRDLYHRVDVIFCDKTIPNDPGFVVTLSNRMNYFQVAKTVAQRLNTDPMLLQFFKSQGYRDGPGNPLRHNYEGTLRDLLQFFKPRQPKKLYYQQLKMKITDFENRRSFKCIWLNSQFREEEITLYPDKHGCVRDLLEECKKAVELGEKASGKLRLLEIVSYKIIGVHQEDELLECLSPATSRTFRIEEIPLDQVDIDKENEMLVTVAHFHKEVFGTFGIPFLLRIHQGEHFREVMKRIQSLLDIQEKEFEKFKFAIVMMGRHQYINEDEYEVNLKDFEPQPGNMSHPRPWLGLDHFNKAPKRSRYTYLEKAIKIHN
# Sequence of USP46 (P62068 whole entry): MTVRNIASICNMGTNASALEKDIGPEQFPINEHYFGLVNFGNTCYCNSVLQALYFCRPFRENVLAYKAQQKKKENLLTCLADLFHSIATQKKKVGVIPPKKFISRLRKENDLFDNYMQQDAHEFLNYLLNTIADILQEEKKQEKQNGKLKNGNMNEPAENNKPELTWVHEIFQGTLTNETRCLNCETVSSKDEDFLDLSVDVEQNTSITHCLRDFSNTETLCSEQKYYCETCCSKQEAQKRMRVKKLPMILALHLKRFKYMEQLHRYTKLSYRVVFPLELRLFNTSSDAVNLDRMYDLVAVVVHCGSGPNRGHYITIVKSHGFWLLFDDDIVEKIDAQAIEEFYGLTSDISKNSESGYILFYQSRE
# Sequence of UniProt O00487 (O00487 whole entry): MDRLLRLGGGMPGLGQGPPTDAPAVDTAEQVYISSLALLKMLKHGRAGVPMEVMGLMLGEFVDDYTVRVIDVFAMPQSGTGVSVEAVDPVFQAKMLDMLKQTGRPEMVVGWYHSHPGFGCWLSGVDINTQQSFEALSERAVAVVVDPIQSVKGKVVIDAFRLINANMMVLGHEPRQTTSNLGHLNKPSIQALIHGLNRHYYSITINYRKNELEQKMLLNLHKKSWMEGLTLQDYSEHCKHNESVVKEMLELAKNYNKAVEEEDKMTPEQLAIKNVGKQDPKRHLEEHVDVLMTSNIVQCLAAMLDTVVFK
structure (smiles),measurement,setting,value
Cc1n[nH]c2c1CN(C(=O)CCl)CC2,log2 ratio of Biotin-Ahx-Ub-VS probe labelling,USP42,0.421
same,log2 ratio of Biotin-Ahx-Ub-VS probe labelling,USP46,-0.91
same,log2 ratio of Biotin-Ahx-Ub-VS probe labelling,USP47,-1.08 (active)
same,log2 ratio of Biotin-Ahx-Ub-VS probe labelling,USP48,-0.779
same,log2 ratio of Biotin-Ahx-Ub-VS probe labelling,USP5,-0.67
same,log2 ratio of Biotin-Ahx-Ub-VS probe labelling,USP54,0.337
same,log2 ratio of Biotin-Ahx-Ub-VS probe labelling,USP7,-0.758
same,log2 ratio of Biotin-Ahx-Ub-VS probe labelling,USP8,-1.11 (active)
same,log2 ratio of Biotin-Ahx-Ub-VS probe labelling,USP9X,-0.85
same,log2 ratio of Biotin-Ahx-Ub-VS probe labelling,UniProt O00487,-0.184
